Nrf2 block: blocks Nrf2 signaling | 360,000 tested, 2.1% active | A549 ARE-Fluc reporter, luciferase luminescence, 18-24 h | Potency, µM (top dose mostly 46 µM), usual class: inhibitors; further: nearly all actives have a fitted effect of over 60% in size
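Two sequential reads on A549 ARE_Fluc cells exposed to compound for 18-24 h: a CellTiter-Fluor fluorescence read for viability, then a luciferase luminescence read for Nrf2/ARE activity.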
TrxR1 substrate: substrates of rat thioredoxin reductase 1; purified TrxR1 substrate turnover, NADPH consumption readout; Potency, µM (top dose mostly 114 µM); 390,000 tested, 0.01% active; further: nearly all actives have a fitted effect of over 50% in size
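Rat TrxR1, dispensed at 90 nM, was prereduced with 400 uM NADPH (final) for 5 min at ~22 deg C, then incubated with compound 15 min before 400 uM selenite. A first-read NADPH fluorescence drop versus no-compound background flagged substrates.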
TrxR1 inh: rat TrxR1 inhibition | O89049 | recombinant rTrxR1, NADPH fluorescence consumption, selenite substrate | Potency, µM (series often up to 114 µM), most hits filed as inhibitors | 390,000 tested, 1% active; further: nearly all actives have a fitted effect of over 65% in size
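Rat TrxR1 (90 nM in the dispensed reagent) was pre-reduced with 400 uM NADPH for 5 min at room temperature, then incubated with compound for 15 min. After 400 uM selenite was added, NADPH fluorescence (Ex 340/Em 450 nm) was followed for 8 min.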
Mito fusion act: inhibitors of mitochondrial division or activators of mitochondrial fusion. S. cerevisiae fusion-defective mutant growth rescue, CellTiterGlo 48 h. Potency, µM (titrated, usually from 46.1 µM), actives largely listed as activators. 320,000 tested, 0.23% active; further: nearly all actives have a fitted effect of over 45% in size
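Temperature-sensitive fusion-defective S. cerevisiae (e.g. fzo1-1, mgm1-5) were grown with compound in YPEG medium (3% ethanol, 3% glycerol) for 48 hours at 37C. Growth rescue was measured as viability by CellTiterGlo luminescence after 10 minutes at ambient.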
A549 tox: counter-screen for Nrf2 inhibitors: cytotoxicity in A549 cells | AID 504648 | 390,000 tested, 0.16% active | A549 ARE-Fluc cells, CellTiter-Fluor viability, 18-24 h | Potency, µM (highest dose often 46 µM), usual class: inhibitors
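A549 ARE-Fluc cells in 5% FBS OPTI-MEM, 5000 cells/well, rested 2 h then exposed to compounds in concentration-response for 18-24 h at 37 °C. Viability by CellTiter-Fluor fluorescence (Ex 405/Em 525) after 30 min; luciferase luminescence (BugLite, 15 min, RT) read afterwards.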
mIDH1 inhibitor: inhibitors of human mutant IDH1 R132H | O75874 | IDH1-R132H enzyme, NADPH consumption, diaphorase/resazurin fluorescence | Potency, µM (titrated, usually from 76.6 µM), actives largely listed as inhibitors | 390,000 tested, 0.093% active | AID 602179; further: nearly all actives have a fitted effect of over 65% in size
Target sequence (O75874 whole entry R132H, stated change not applied): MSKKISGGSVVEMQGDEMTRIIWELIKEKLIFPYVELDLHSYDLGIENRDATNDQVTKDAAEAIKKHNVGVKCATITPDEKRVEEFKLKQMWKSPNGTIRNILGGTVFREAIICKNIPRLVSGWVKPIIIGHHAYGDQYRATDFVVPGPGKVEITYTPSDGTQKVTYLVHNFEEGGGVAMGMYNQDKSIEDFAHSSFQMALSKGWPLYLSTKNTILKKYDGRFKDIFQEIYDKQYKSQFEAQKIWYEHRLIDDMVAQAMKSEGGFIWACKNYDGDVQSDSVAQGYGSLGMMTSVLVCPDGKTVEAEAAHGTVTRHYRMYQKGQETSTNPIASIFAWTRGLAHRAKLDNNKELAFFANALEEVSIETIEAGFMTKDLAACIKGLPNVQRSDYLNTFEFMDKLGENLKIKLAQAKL
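IDH1-R132H (0.5 ug/mL) preincubated 30 min with compound, then NADPH (0.016 mM) and alpha-KG (2 mM) added; 80 min at RT, pH 7.5. Remaining NADPH coupled via diaphorase/resazurin to fluorescence (540/590 nm); concentration-response curves normalized to no-enzyme control.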
Hits are given with their value; – = inactive; ? = inconclusive; · = not tested or not shown; [ ] = another dose, or the depositor's remark. Hits are enriched below; roughly 3.1% of the tested compounds scored in any of these assays. The call rests on the fitted dose curve; in most records, active means well fitted curve in the direction sought with a large enough effect; inconclusive means small, poorly fitted or top-dose-only effect, or another doubt; inactive means no such curve, though single readings can be large; an effect the other way counts as inactive or inconclusive.

SMILES | Nrf2 block | TrxR1 substrate | TrxR1 inh | Mito fusion act | A549 tox | mIDH1 inhibitor
Fc1ccc2[nH]c3c(NCc4ccco4)ncnc3c2c1 | 12µM | – | – | · | – | ·
CC(C)(C)c1ccc(C(=O)C[n+]2cccc(Br)c2)cc1 | · | – | – | · | · | ·
Cc1ccc(Cl)cc1N1CCN(c2ncnc3onc(C)c23)CC1 | 20.6µM | – | – | · | – | –
Cc1cc(N/N=C/c2cccc(Cl)c2)nc(-n2nc(C)cc2C)n1 | 16.4µM | – | – | – | – | –
Cc1ccc2nc(-c3ccc(O)cc3)oc2c1 | 6.5µM | – | – | – | – | –
CCc1c(C)c2cc3c(c(C)c2oc1=O)OCN(CCc1ccc(OC)c(OC)c1)C3 | – | – | ? | · | ? | –
O=C(C1COc2ccccc2O1)N1CCN(Cc2ccc3c(c2)OCO3)CC1 (stereo unspecified) | ? | – | – | – | – | –
Cc1ccc(S(=O)(=O)Nc2ccc(C(=O)N3CCN(c4ccccc4O)CC3)cc2)cc1[N+](=O)[O-] | 14.6µM | – | – | ? | – | –
Cc1nn(C)c(C)c1/C=C(/C(=O)C(C)(C)C)n1cncn1 | – | – | – | – | – | –
O=[N+]([O-])c1cccc(CN2CCCCCC2)c1 | – | – | – | – | – | –
Nc1cccc2[nH]cnc12 | · | – | – | · | · | ·
Cn1cc(C(=O)c2ccc(Cl)cc2Cl)cc1C(=O)N/N=C(\N)COc1ccc(F)cc1 | ? | – | – | – | – | –
O=C(NCC1CCCO1)c1ccc(COc2ccc(Br)cc2)cc1 (stereo unspecified) | 16µM | – | ? | – | – | –
O=C(COc1ccc(-c2ccccc2)cc1)Nc1cccnc1 | 16.4µM | – | – | ? | – | –
O=[N+]([O-])c1cc(CN2CCN(c3ccccc3)CC2)c(O)c2ncccc12 | 2.6µM | – | – | – | ? | –
O=C(COc1ccccc1C(=O)Nc1ccccc1)Nc1ccc(Br)cc1 | · | – | – | · | · | ·
O=C(Nc1cccc(S(=O)(=O)N2CCCCCC2)c1)C1CCN(C(=O)c2ccc(F)cc2)CC1 | 26µM | – | – | – | – | –
COC(=O)c1cc(=O)n(Cc2cccs2)c(=Nc2ccc(F)cc2)s1 | – | – | – | – | – | –
CCn1c(SCC(=O)N2c3ccccc3Sc3ccccc32)nnc1-c1ccco1 | 23µM | – | 20µM | – | – | –
O=C1C(Cl)=C(N2CCCCCC2)C(=O)N1c1ccccc1Cl | – | – | – | – | – | –
CN(C(=O)COc1ccccc1C(=O)NCCOc1ccccc1)c1ccccc1 | 14.6µM | – | – | – | ? | –
Cc1cccc(N(Cc2ccccc2)C(=O)CCl)c1 | – | – | 8.9µM | – | – | –
CC(=O)c1cccc(OCc2cc(C(=O)N(C)CCC3CCOCC3)no2)c1 | ? | – | 8.9µM | – | – | –
O=c1c2sc3ccccc3c2n(Cc2ccccc2F)c(=O)n1CCc1ccccc1 | ? | – | – | · | – | –
COCO[C@H]([C@@H](C)C=C(Br)Br)[C@@H](C)COCc1ccc(OC)cc1 | – | – | – | · | – | ·
SMILES | Nrf2 block | TrxR1 substrate | TrxR1 inh | Mito fusion act | A549 tox | mIDH1 inhibitor
CC(=O)N1CCc2cc(S(=O)(=O)N3CCN(S(=O)(=O)c4c(F)cccc4F)CC3)ccc21 | – | · | · | · | – | ·
Cc1ccc(NS(=O)(=O)c2cccc(C(=O)NCC3CCCO3)c2)cc1 (stereo unspecified) | 21µM | – | – | – | – | –
COC(=O)c1cc(C)nc2c1c(=O)nc(SCc1cccc(C(F)(F)F)c1)n2C1CC1 | · | – | – | · | – | –
COc1ccc(/C=C2\CCCC3C2=NN(C(=O)COC(=O)CNC(=O)c2ccccc2)C3c2ccc(OC)cc2)cc1 (stereo unspecified) | 13µM | – | – | – | · | –
Cc1ccc(S(=O)(=O)N(CC(=O)NCCc2ccc(Cl)cc2)c2ccccc2C)cc1 | 26µM | – | –[11.4 µM] | · | ? | –
O=C1CCc2cc(S(=O)(=O)Nc3ccc4c(c3)CCC4)ccc2N1 | ? | · | · | · | – | ·
C=C1C(=O)C=C2CN(C(=O)c3ccccc3)[C@@](Cc3ccc(F)cc3)(C(=O)OC)[C@@H]12 | 13µM | – | 8.9µM | – | 10µM | –
CN(Cc1cccc(F)c1)C(=O)c1cccc(S(=O)(=O)N2CCN(Cc3ccccc3)CC2)c1 | ? | – | – | – | – | –
c1ccc2c(c1)[nH]c1c(NCC3CCCO3)ncnc12 (stereo unspecified) | 15µM | – | – | – | – | –
Nc1ccc(S(=O)(=O)Nc2cccc3cccnc23)cc1 | – | · | · | · | – | ·
CC(=O)N1CCOc2cc(S(=O)(=O)NCc3ccc(C)cc3)c(C)cc21 | – | – | – | · | – | –
CCN(CC)CCCNc1oc(-c2ccc(OC)cc2)nc1C#N | · | – | – | – | – | –
Cc1ccc2occ(CC(=O)Nc3ccc(S(=O)(=O)N4CCC(C)CC4)cc3)c2c1 | 26µM | – | – | · | – | –
COc1cccc2sc3cc(NCc4ccc(C)o4)ccc3c(=O)c12 | – | – | 79.4µM | · | – | –
Cc1cc(Br)ccc1OCC(=O)N(Cc1nc(-c2ccccc2)no1)C(C)C | 18µM | – | – | – | – | –
COc1ccc(/[N+]([O-])=C/c2ccco2)cc1 | – | – | 56.2µM | – | – | –
OCc1cn(Cc2ccc(O)c3ncccc23)cn1 | · | · | · | – | · | ·
CNC(=S)N1CCN(c2nc(-c3ccc(F)cc3)cs2)CC1 | ? | – | – | – | – | –
CCc1cccc(NC(=O)CCS(=O)(=O)c2ccc3nc(C)sc3c2)c1 | – | – | – | · | – | –
CC(=O)N(C1=C(N2CCOCC2)C(=O)c2ccccc2C1=O)c1ccc(C(=O)O)cc1 | ? | – | 7.9µM | – | ? | –
Cc1cccc(NC(=O)c2ccc(-n3cnc4cccnc43)cc2)c1C | – | – | – | · | – | –
CCOc1ccccc1CNS(=O)(=O)c1cnc(N)nc1 | · | – | – | · | – | –
COC(=O)C1(C)CN(S(=O)(=O)c2ccc(C)cc2)c2cc(OC)ccc2C1=O (stereo unspecified) | – | – | – | 14µM | – | –
CCOc1ccc(CC(=O)Nc2c(C(=O)c3ccccc3)oc3ccc(OC)cc23)cc1OCC | – | –[11.4 µM] | – | · | – | –
